This is part of a sample that, as a whole, favours compounds with a hit. Of some 83,000 tested, about 20% had one in any assay.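 For each line, cells grew in 96-well plates with the test compound present at a single concentration for 48 hours.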 Values without a mark were called inactive. The source made the active and inactive calls.

The experiment deals with NCI-H322M lung. As to the kind of experiment: NCI-60 one-dose screen, 48 h (100 = growth as untreated, 0 = no growth, -100 = all killed). Particulars: 10 µM unless noted. On the procedure: Growth inhibition of the NCI-H322M human Non-Small Cell Lung tumor cell line is measured as a screen for anti-cancer activity. Cells are grown in 96 well plates and exposed to the test compound for 48 hours. Compounds are tested at a single concentration, which is 10^-5 M for most compounds. The reported endpoint is percent growth (GI% or GIPRCNT), where numbers from 0 - 100% represent growth inhibition, and numbers from -100% - 0 represent cell death. For example, a value of 40 represents 60% growth inhibition. A value of 0 means no net growth occurred over the course of the experiment. A value of -40 indicates 40% of cells at the beginning of the experiment died by the end of the experiment. A value of -100 means all cells are dead at the end of the experiment.
NCI-60 Human Tumor Cell Lines Screen was performed using the standard one-dose NCI protocol, which is described in more detail at https://dtp.cancer.gov/discovery_development/nci-60/default.htm.
Compounds with GIPRCNT values below 10 were considered active. Activity score was based on GIPRCNT using the following formula: […]
Score is 0 for GIPRCNT values of 100 or above, 50 for GIPRCNT values of 0, and 100 for GIPRCNT values of -100.
For the compound `CCC(CC)(c1ccccc1)C(OC(N)=O)c1ccccc1` (stereo not given), the growth is 85%.

Turning to `C[C@]12CC[C@@H]3C4=C(CC[C@H]3[C@@H]1CC[C@@H]2O)CC(=O)CC4`, the growth was 109%.

As for `C/C(=C\c1cc(C(F)(F)F)n(-c2ccc(N)cc2)n1)[C@@H]1C[C@@H]2O[C@]2(C)CCC[C@H](C)[C@H](O)[C@@H](C)C(=O)C(C)(C)[C@@H](O)CC(=O)O1`, the growth is 22.2%.

For the compound `COc1ccc(C(c2ccc(OC)cc2)C(Cl)(Cl)Cl)cc1`, the growth was 106%.

With `c1ccc([As]=[As]c2ccccc2)cc1` (stereo not given), the growth was -40.5% (active).

On to `c1ccc2nc(OCCN3CC3)ccc2c1`, for which the growth was 94%.

For `Oc1ccc2c3c1O[C@H]1c4[nH]c5ccccc5c4C[C@@]4(O)C(C2)N(CC2CC2)CC[C@]314`, the growth is 94.3%.

Regarding `CC(=O)C1C(=O)N(C)C(=O)N(C)C1=O`, the growth is 107%.

On to `CCC[CH2][Sn]([CH2]CCC)([CH2]CCC)[O]C(=O)c1ccc(Cl)cc1Cl`, for which the growth was -86.5% (active).

`O=CC(Br)C(Br)c1ccccc1` (stereo not given): the growth was 103%.

Consider `Oc1c(Br)cc(Br)cc1Br.[Cu+2]`, for which the growth was 88.3%.

In the case of `CC(=O)Oc1ccc(Cl)cc1`, the growth is 106%.

For the compound `[Cl][Hg][n]1cnc2c(Cl)c(Cl)c(Cl)cc21`, the growth is 93.4%.

For `CC12CCC(=O)C=C1CCC1C2CCC2(C)C(C(=O)COC(=O)Cc3ccc(N(CCCl)CCCl)cc3)CCC12` (stereo not given), the growth was 180%.

As to `CC(=O)[O][Hg][c]1nc2c(c(=O)n(C)c(=O)n2C)n1C`, the growth was 95.7%.

`Cc1cc(C)nc(C)c1.[Cl][Hg][Cl]`: the growth was 91.5%.

For `CC1=C(SCCC(=O)OCC(=O)NCCC[Te]c2ccccc2)C(=O)c2ccccc2C1=O`, the growth was -13.3% (active).

`CC1(C)CC(=O)CC(C)(C)N1N=O`: the growth was 121%.

On to `CCCCCCCCCCCCOc1ccc(C(=O)Oc2ccc(CSP3(=O)OCC4OC(n5cnc6c(N)ncnc65)C(F)C4OP(=O)(O)OCC4OC(n5ccc(=O)[nH]c5=O)C(F)C4O3)cc2)cc1` (stereo not given), for which the growth is 79%.

In the case of `O=[N+]([O-])c1cc([N+](=O)[O-])c(Cl)c(Cl)c1Cl`, the growth is 96.5%.

As to `COc1cc(CNCCc2ccc(Cl)cc2)cc(OC)c1O`, the growth is 78.9%.

`CC[CH2][Pb]([CH2]CC)([CH2]CC)[O]C(=O)C(F)(F)F`: the growth was -98.3% (active).

As to `COc1ccc(CN2CCN(Cc3ccccc3)CC2)c(O)c1`, the growth is 92.3%.

Consider `CC(C)(C)[Si](C)(C)OC1[C@@H](O[Si](C)(C)C(C)(C)C)[C@@H](CNC(=O)NC(=O)CF)O[C@H]1n1cnc2c(NC(=O)Nc3ccccc3)ncnc21` (stereo not given in full), for which the growth was 104%.

Turning to `C=C=[CH][Sn]([c]1ccccc1)([c]1ccccc1)[c]1ccccc1`, the growth is -15.6% (active).

Regarding `O=C(CCF)c1ccc(O)cc1`, the growth is 101%.

For the compound `CC1(C)N=C(N)N=C(N)N1c1ccc(CCCCc2ccc(S(=O)(=O)F)cc2)c(Cl)c1`, the growth is 43.1%.

Take `ClCCN(CCCl)c1ccc(/C=C\c2ccnc3ccccc23)cc1`: the growth was 92.3%.

With `CCN(CC)c1ccc(C=C2C(=O)NC(=S)NC2=O)cc1`, the growth is 104%.

In the case of `C[C@@H]1O[C@@H](O[C@H]2CC[C@@]3(C)[C@H](CCC4[C@@H]3C(O)C[C@]3(C)[C@@H](c5ccc(=O)oc5)CC[C@]43O)C2)[C@H](O)[C@H](O)[C@H]1O` (stereo not given in full), the growth is -73.9% (active).

Take `COC[CH2][Hg][C]#[C][Hg][CH2]COC`: the growth is 116%.

For `[O]=[Sn]([CH]1CCCCC1)[CH]1CCCCC1`, the growth is -96.7% (active).

With `CC(=O)O[C@@H]1C2=C(C)C3(CC3)[C@@](C)(O)C(=O)C2=C[C@@]1(C)CO`, the growth is -5.44% (active).

On to `CNC(=O)Oc1cccc(OC)c1`, for which the growth is 132%.

On to `O=C(O)c1[nH]c(=O)[nH]c(=O)c1F`, for which the growth was 92.5%.

`CC(C)(C)N(Cc1ccccc1)N=O`: the growth is 101%.

Regarding `COc1cc[c]([Hg][Cl])cc1`, the growth was 99.1%.

Take `ClCCN(CCCl)c1nc(Cl)c(C2CC(c3ccccc3)=NN2c2ccccc2)s1` (stereo not given): the growth was 86.9%.

`O=CN1N=C(c2ccc3c(c2)OCO3)CC1c1sc(N(CCCl)CCCl)nc1Cl` (stereo not given): the growth was 75.1%.

As for `COc1cc(N(CCCl)CCCl)ccc1C=Nc1ccccc1C(=O)O`, the growth is 95.7%.

The values are drawn from PubChem BioAssay (NCI).
